# Screening data from PubChem BioAssay.
# Only some compounds are listed: those with a hit (about 9.5% of all), similar ones and a draw of the others.
# NS1 inh: blocks influenza NS1 protein function; Potency, µM (series often up to 46.1 µM), without a hit: at the top dose activity, positive = more growth; actives 0.4% (n = 270,000); calls by dose curve; further: actives are rising curves; nearly all actives have a fitted effect of over 50% in size
#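 OD600 was taken as the measure of yeast growth restored by compound in an NS1-expressing S. cerevisiae strain. Cells had been washed out of glucose medium and diluted 1:100 into galactose -URA medium, pH 6.0.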
# Pf growth 48h: inhibits P. falciparum growth in the first generation, 48 h | P. falciparum luciferase growth in erythrocytes, 48 h | actives 5.9% (n = 310,000) | AID 504832 | Potency, µM (top dose mostly 28.7 µM), for inactives: at the highest dose activity change, negative = inhibition, usual class: inhibitors; further: on the % scale 0 is the no-effect control and ±100 the full control effect
#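 Compounds are pin-transferred into medium, infected erythrocytes (2% hematocrit, 0.1% parasitemia final) are added, and plates sit one parasite generation at 37 C in 5% CO2. Detection reagent is then added and luminescence measured.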
# Pf growth 96h: P. falciparum growth inhibition at 96 hour, primary screen for plastid delayed-death inhibitors; actives 6.9% (n = 320,000); P. falciparum luciferase reporter growth, 96 h; Potency, µM (doses to about 28.7 µM), for the others: top-dose activity change, negative = inhibition, most hits filed as inhibitors; further: on the % scale 0 is the no-effect control and ±100 the full control effect
#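 Two-generation exposure (96 h) targets delayed-death phenotype. Reporter parasites carrying integrated firefly luciferase, in red cells at 2% hematocrit and 0.05% parasitemia final, kept at 37 C, 5% CO2; luminescence loss indicates inhibition.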
# RE007 growth inh: less growth of the S. pombe RE007 Vpr strain; actives 0.21% (n = 360,000); S. pombe RE007 Vpr strain, BacTiter-Glo ATP luminescence, 24 h; Potency, µM (doses to about 92.2 µM), for the others: top-dose activity change, negative = less growth, hits mostly inhibitors; active means well fitted falling curve with a large enough effect; inconclusive means small, poorly fitted or top-dose-only effect; inactive means no such curve, though single readings can be large or run the other way; further: on the % scale 0 is the no-effect control and ±100 the full control effect; nearly all actives have a fitted effect of over 50% in size
#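 Fission yeast strain RE007, carrying one chromosomally integrated HIV-1 vpr copy, was seeded at OD 0.01 in PMG+AL medium with 23 nL pinned compound. After 24 h at 30 °C and 99% humidity, viability was read by BacTiter-Glo luminescence.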
# SARS PLpro yeast: SARS-CoV PLP inhibition in yeast; Potency, µM (highest dose often 32.9 µM), without a hit: at the top dose activity, positive = growth rescue, hits mostly activators; S. cerevisiae expressing SARS-CoV PLpro, growth rescue; actives 0.19% (n = 330,000); calls by dose curve; further: 0% is about no effect; nearly all actives have a fitted effect of over 55% in size
# The depositor's hits bear a star; ? = inconclusive; nt = no result shown; [ ] = another dose, or the depositor's remark. Unless noted, the call rests on the fitted dose curve; in most records, active means well fitted inhibition curve with a large enough effect; inconclusive means small, poorly fitted or top-dose-only effect, or another doubt; inactive means no such curve, though single readings can be large or run the other way. Potency means the concentration at half of the fitted maximal effect.
SMILES,NS1 inh,Pf growth 48h,Pf growth 96h,RE007 growth inh,SARS PLpro yeast
CCOC(=O)C(Cc1ccccc1)C(=O)Nc1ccc(N(CC)CC)cc1 (stereo unspecified),-24%,9%,42%,-6%,-4%
Cc1cc(NS(C)(=O)=O)c(=O)n(Cc2cccc(F)c2)c1,-19%,17%,2.6µM*,-5%,-12%
COc1cc(C(=S)N2CCOCC2)cc(OC)c1OS(=O)(=O)c1ccc(Cl)cc1,9%,?,10µM*,-16%,2%
CC/C(=N\N1CCCCCC1)c1c(O)n(-c2ccc(C)cc2)c(=O)[nH]c1=O,2%,?,2.1µM*,19%,-14%
O=C(Nc1nccs1)NC1CCCCC1,6%,2.9µM*,12%,-11%[3.69 µM],1%
CCCOC(=O)C1=C(C)NC2=C(C(=O)CCC2)C1c1cccc(OC)c1OC (stereo unspecified),-10%,14%,8.3µM*,7%,-1%
CCCCCCNC(=O)CCCCCNS(=O)(=O)c1ccc(Br)cc1,nt,?,65%,-21%,1%
CCOC(=O)C(=CNc1ccc(NC2=NCC(C)S2)cc1)C(=O)OCC (stereo unspecified),-4%,9.3µM*,0%,nt,-1%
COc1cccc(C(=O)NC(=S)Nc2ccc(N3CCCC3)cc2)c1,13%,?,41%,-13%,7%
Cc1ccccc1C(=O)Nc1cc(S(=O)(=O)N2CCCCC2)ccc1N1CCN(C)CC1,-2%,?,9.3µM*,73%,6%
Cc1ccc(S(=O)(=O)N(C)c2ccc(OC(C)C(=O)N3CCCC3)cc2)cc1C (stereo unspecified),nt,12µM*,?,14%,nt
Cc1[nH]c2ccccc2c1C(=O)CN1CC=C(c2ccccc2)CC1,-14%,12µM*,?,-6%,-10%
CC(C)(C)S(=O)(=O)N1C[C@H]2CC/C=C\C/C=C\2[C@@H]1CCO,nt,nt,nt,-9%,nt
Cc1cc(=O)oc2c1ccc1oc(/C(=N/O)c3ccccc3)c(C)c12,-48%,1.7µM*,nt,0%,-3%
Cc1ccc(C(=N)c2ccccc2Cc2cccc3ccccc23)c2ccccc12,-10%,nt,nt,nt,nt
CN1C2CCC1/C(=C\c1ccccc1F)C(=O)/C2=C/c1ccccc1F,6%,?,?,3%,0%
COc1cc(NC(=O)COc2cc3oc(=O)cc(C)c3cc2Cl)cc(OC)c1OC,-6%,-2%,-4%,-6%,3%
Nn1c(C2COc3ccccc3O2)n[nH]c1=S (stereo unspecified),5%,?,?,-16%,-2%
CC(C)(C)n1ncc2c(=O)n(CC(=O)NCc3ccc(F)cc3)cnc21,7%,281%,13µM*,-2%,?
O=C(Cn1cnc2ccccc2c1=O)Nc1ccc(S(=O)(=O)N2CCCC2)cc1,-2%,-16%,-18%,-14%,0%
c1ccc(-c2nc3nonc3c3nc4ccccc4n23)cc1,-11%,-5%,13µM*,6%,-1%
CN(C)S(=O)(=O)N1CCC(Oc2ccc(C(=O)NCC(C)(C)CO)cc2)CC1,2%,-17%,1.7µM*,7%,0%
CCOC(=O)C1(c2ccccc2)CCN(CCC(=O)Nc2cccc(Br)c2)CC1,nt,?,?,9%,0%
CCOC(=O)CN1C(=O)/C(=C/c2ccccc2Br)Oc2ccccc21,4%,14%,2.1µM*,-6%,1%
Cc1cc(C)c(S(=O)(=O)N(C2=NCCS2)S(=O)(=O)c2c(C)cc(C)cc2C)c(C)c1,-7%,15µM*,?,-6%,17%
SMILES,NS1 inh,Pf growth 48h,Pf growth 96h,RE007 growth inh,SARS PLpro yeast
CCOC(=O)c1c(C)nc2sc(C(=O)Nc3ccc(OC)cc3)c(N)c2c1-c1ccc(OC)cc1,5%,nt,2.3µM*,-3%,-4%
CCCOC(=O)C[N+](C)(C)CCOC1CC2CCC1(C)C2(C)C (stereo unspecified),-1%,1.9µM*,1.5µM*,10%,0%
CC(O)(c1ccc(F)c(F)c1)c1nc(-c2cccc3cccnc23)cs1 (stereo unspecified),nt,nt,nt,-19%,nt
CCN1CCN(c2c(S(=O)(=O)c3ccc(C)c(C)c3)cnc3ccc(F)cc23)CC1,5%,?,2.3µM*,-17%,-2%
Cc1c(/C=N/NC(=O)CNc2ccccc2)c2ccccn2c1C(=O)c1ccc(Cl)cc1,?,3.3µM*,3.3µM*,-8%,5%
Cn1ccc2c(N3CCCCCCC3)cc3c(c21)C1CCC3O1 (stereo unspecified),nt,nt,nt,-30%,nt
CN(C)CCCN(C(=O)c1ccc2c(c1)CCCC2)c1nc2ccc(F)cc2s1,-9%,8.3µM*,?,34%,-34%
O=C(CCCn1c(SCc2cc(=O)n3ccccc3n2)nc2ccccc2c1=O)NCC1CCCO1 (stereo unspecified),nt,-23%,?,-21%,3%
C#CCOCCOCCOCCNc1nc(N2CCN(C(=O)CCCCCCCCCCNC(=O)Cn3cc(C[C@@H](C)O)nn3)CC2)nc(N2CCN(C(=O)CCCCCCCCCCNC(=O)Cn3cc(C[C@@H](C)O)nn3)CC2)n1,nt,0.13µM*,0.083µM*,-2%,-1%
CCOCCn1c(=O)c2c(nc3n2CCCN3CCc2ccccc2)n(C)c1=O,-1%,?,15µM*,4%,4%
CC(C)c1ccc2oc(=O)cc(CN3CCCCC3)c2c1,1%,7.4µM*,?,-12%,-1%
CCCC(=O)C1=C(O)C(C(=O)OC)C(C)(C)CC1=NCc1ccccc1 (stereo unspecified),10%,?,7.4µM*,5%,-1%
CCCCCC1CCC(C(=O)NCCN2CCOCC2)CC1 (stereo unspecified),-7%,-10%,?,-4%,-1%
CCCn1c(NC(=O)C2CCN(C(=O)c3ccccc3C)CC2)nc2ccccc21,nt,12µM*,?,-1%,-1%
Cc1cc(C(=O)CSc2nnc(-c3ccc(F)cc3)o2)c(C)n1CC1CCCO1 (stereo unspecified),5%,-6%,13µM*,-12%,2%
CCCCCC(=O)N1C[C@H](n2cc(COC(=O)c3ccccc3)nn2)[C@@H](O)C[C@@H]1c1ccc(OC)cc1,nt,nt,nt,-9%,nt
Nc1ccccc1C(=O)NNc1c2ccccc2nc2ccccc12,8%,?,?,-4%,-1%
CCc1nc2ccc(C(=O)Nc3cccc(OCC(=O)N(C)C)c3)cn2c1N(C)C(=O)c1ccncc1,nt,nt,nt,-1%,nt
O=C(C1=C[C@H](c2ccc3c(c2)OCO3)C[C@H](OCCCCO)O1)N1CCN(Cc2ccccc2)CC1,-6%,?,13µM*,2%,1%
CCn1cc(CCCC(=O)NCc2cccnc2)c2ccccc21,-4%,5%,36%,-3%,2%
Cc1cc(C(=O)NCC(c2ccco2)N(C)C)ccc1[N+](=O)[O-] (stereo unspecified),9%,-5%,6%,21%,-1%
O=[N+]([O-])c1ccc(/C=N/Nc2nc(N3CCCCC3)nc(N3CCCCC3)n2)cc1,7%,?,4%,-13%,0%
